Most compounds without a hit are left out; they make up all but 3.6% or so of the library.
bCat KO growth – beta-catenin-lacking colon tumor cell growth suppression; 140,000 tested, 1.5% active; HCT116 beta-catenin knockout viability, CellTiter-Glo, 60 h; stronger effect = lower value; AID 818; viability, % at 10 µM;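 active means viability at or under a set limit, the compound median less 4 SD, cut at about 6% in these data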;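 further: 0% = Hyamine 1622 control at 20 µM and 100% = untreated cell control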
WT yeast gro inh – growth inhibition of WT yeast, mitochondrial fusion screen; 190,000 tested, 2.1% active; mitochondrial fusion phenotypic screen, WT strain; inhibition, % at 10 µM; AID 1362; in the data active means inhibition above about 58%; tested in S. cerevisiae
PTEN del growth – growth suppressors of cells with PTEN tumor suppressor deletion; viability, % at 10 µM; HCT116 PTEN-null viability, CellTiter-Glo, 60 h; stronger effect = lower value; 140,000 tested, 1.2% active;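 active means viability at or below a set limit, 4 SD under the median of all tested compounds, cut at about 3.7% in these data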;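 further: PTEN knockout HCT116 line with beta catenin targeted HCT116 as companion control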
DAT uptake mod – changed human dopamine transporter uptake under cocaine IC80; Q01959; LLC-PK1 hDAT cells, [14C]-dopamine uptake with cocaine IC80; actives deviate in either direction; B-score at 10 µM; 110,000 tested, 1.3% active; AID 449768;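 active means Z score or B-score, a plate-position-corrected score, falls beyond the plate's 99.7% confidence bounds, in either direction; inactive means both scores lie inside the 99.7% bounds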;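 further: scored against the spread of the other compound wells on the same plate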
Target sequence (Q01959 whole entry, looked up): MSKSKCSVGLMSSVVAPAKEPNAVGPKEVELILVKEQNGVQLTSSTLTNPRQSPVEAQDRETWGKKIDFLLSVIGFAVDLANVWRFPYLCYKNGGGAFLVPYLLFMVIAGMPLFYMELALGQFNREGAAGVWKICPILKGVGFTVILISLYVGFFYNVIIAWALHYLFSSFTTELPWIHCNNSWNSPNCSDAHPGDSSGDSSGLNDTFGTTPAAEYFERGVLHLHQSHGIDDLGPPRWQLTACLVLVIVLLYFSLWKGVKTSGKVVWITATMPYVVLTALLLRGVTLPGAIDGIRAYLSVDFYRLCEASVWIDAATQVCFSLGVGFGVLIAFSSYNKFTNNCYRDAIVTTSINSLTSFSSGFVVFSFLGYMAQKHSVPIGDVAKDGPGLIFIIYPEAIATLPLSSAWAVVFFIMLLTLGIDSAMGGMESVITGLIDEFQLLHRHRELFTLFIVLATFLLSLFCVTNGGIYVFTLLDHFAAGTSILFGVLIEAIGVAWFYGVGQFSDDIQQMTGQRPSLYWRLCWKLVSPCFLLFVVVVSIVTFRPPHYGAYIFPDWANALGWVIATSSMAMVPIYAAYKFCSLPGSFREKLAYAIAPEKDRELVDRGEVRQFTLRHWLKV
Numbers without * were called inactive; / = not tested or not shown.

SMILES	bCat KO growth	WT yeast gro inh	PTEN del growth	DAT uptake mod
Oc1ccc(Cl)cc1-c1cc(-c2cccc(Br)c2)n[nH]1	8	82*	15	-0.076
O=[N+]([O-])c1cc(C(F)(F)F)ccc1Sc1nccn1Cc1ccccc1	89	34	85	0.89
CCOC(=O)c1nnc(-c2ccc(C)cc2)nc1Oc1ccc(Cl)cc1Cl	91	40	92	-2.7*
C/C(=N\N=C1\NC(=O)C(CC(=O)Nc2ccc(C)c(Cl)c2)S1)C(C)C (centres undefined)	/	42	/	/
O=C(c1ccc(NC(=S)NCc2ccco2)cc1)N1CCCCC1	/	8	/	/
Cc1ccc(C(=O)OCC(=O)NCc2ccco2)s1	/	3	/	/
Cc1cc2ncn(/N=C/c3ccc([N+](=O)[O-])o3)c2cc1C	2.5*	-5	1.6*	-0.31
Cc1cccc(OCC(=O)NC(Cc2c[nH]c3ccccc23)C(=O)O)c1C (centres undefined)	/	-2	/	/
COc1cc(NCCCCCCCN)c2ncccc2c1	1.7*	31	2.3*	-0.84
Cc1ccc(-c2cc3cccc[n+]3cc2-c2ccc(C)cc2)cc1	3.2*	57	6	/
O=C(CNC(=S)N(CCCN1CCOCC1)Cc1cccs1)NC1CCCC1	/	-15	/	/
O=C(C1=C[C@H](c2csc3ccccc23)C[C@H](OCc2ccc(CO)cc2)O1)N1CCN(Cc2ccccc2)CC1	/	97*	/	2.6
Clc1ccc(Cn2c(-c3cccnc3Cl)nc3ccccc32)c(Cl)c1	68	9	66	0.31
CCCCC(=O)Nc1sc2c(c1C(=O)OCC)CCC(C=O)=C2Cl	1.4*	17	1.1*	1.3
CCOC(=O)C(=NC1CCS(=O)(=O)C1)NNc1ccc(Br)cc1 (centres undefined)	/	59*	/	/
CN(C)c1ccc(N2[C@@H](CC(=O)O)c3cc(C(F)(F)F)ccc3S2(=O)=O)cc1	/	/	/	-0.35
CCOC(=O)N1C2=NC(C(=O)OC)=C(C(=O)OC)[C@@H]3N(C)c4ccc(OC)cc4[C@]23C[C@H]1C(=O)OC	/	/	/	1.6*
O=C(/C=C/c1ccccc1)NCCSCc1ccc(Cl)cc1	92	5	94	/
S=c1[nH]nc(-c2ccco2)n1/N=C/c1ccccn1	/	4	/	/
Cc1cccc(CNc2ccc(C(CC(N)=O)NC(=O)c3cccc(Br)c3)cc2[N+](=O)[O-])c1 (centres undefined)	/	/	/	-0.75
CCC(/C=N/NC(=O)C(=O)N/N=C/C(CC)CC)CC	93	-9	89	/
COc1ccc(-n2c(-c3ccc(Br)cc3)c[n+]3c2CCCCC3)cc1	/	16	/	/
Oc1ccc(Cl)cc1/C=C/c1ccc2cccc(O)c2n1	/	71*	/	/
CC(C)c1ccc(S(=O)(=O)/N=C2/C=CC(=O)c3ccccc32)cc1	/	68*	/	/
CC1(C)CCC23CC[C@]4(C)C(OC2=O)(C3C1)[C@H]1O[C@H]1C1[C@@]2(C)CC[C@@H](O)C(C)(C)C2CC[C@]14C (some centres undefined)	/	/	/	-0.67
SMILES	bCat KO growth	WT yeast gro inh	PTEN del growth	DAT uptake mod
O=C1/C(=C/c2ccc(N3CCOCC3)o2)SC(=Nc2ccccc2)N1CCc1c[nH]c2ccccc12	1.4*	57	1.4*	-0.15
CC(=O)n1cc([C@H]2C=C(C(=O)N3CCN(Cc4ccccc4)CC3)O[C@@H](OCCCCO)C2)c2ccccc21	/	6	/	2.9*
O=C1CCCN1c1ccc(S(=O)(=O)NCCOc2ccccc2)cc1	65	-7	81	-0.46
CC(C)N1C(=O)/C(=C\c2nc3ccccc3c(=O)n2-c2ccccc2)c2ccccc21	7	84*	3.1*	/
CCCc1nc(SCC(=O)N2CCc3ccccc32)c2c(C)c(C)sc2n1	85	5	81	/
CCCCOc1ccccc1/C=N/NC(=O)CC#N	/	3	/	/
Cc1ccc(NC(=O)c2cc(-c3ccccc3)nn2-c2ccccc2)c(Br)c1	48	65*	24	/
CCc1ccc(OCCOCC(O)CN(CCO)CCO)cc1 (centres undefined)	100	5	103	/
CCN(CC(=O)NCc1cccs1)S(=O)(=O)c1cccc(C(C)=O)c1	94	12	94	-7.5*
COc1ccc(C2=CC3=C(Br)C(=O)C(C)(OC(=O)c4cnc5ccccc5n4)C(=O)C3=CO2)cc1 (centres undefined)	/	/	/	-0.42
Cc1ccc(Oc2cc([N+](=O)[O-])cc3c2C(=O)Nc2ccccc2O3)cc1	38	64*	48	/
Cc1occc1C(=O)NNC(=O)Nc1ccc([N+](=O)[O-])cc1	/	3	/	/
CCOC(=O)C1=C(C)N=C2SCCC(=O)N2C1c1ccc(OC)cc1 (centres undefined)	/	-11	/	/
O=C(Nc1cccc(Cl)c1)Nc1cc(S(=O)(=O)N2CCCCC2)ccc1Cl	3.9*	49	2.4*	/
Cc1nn(-c2ccc(F)cc2)c(Cl)c1/C=C/C(=O)OCC(=O)Nc1c(F)c(F)c(F)c(F)c1F	93	4	97	/
CCc1nc2sc3c(c2c(=O)n1NC(=O)CCl)CCCC3	86	-7	92	-0.39
CN1CCN(S(=O)(=O)c2ccc(NC(=O)Nc3cccc(Cl)c3)cc2)CC1	22	-5	24	0.005
CCNC(=S)N(CCc1c(C)[nH]c2ccc(C)cc12)Cc1cccs1	/	71*	/	/
C=CCn1c(SCC(=O)NCC2CCCO2)nc2scc(-c3ccco3)c2c1=O (centres undefined)	74	5	72	2.6*
COc1ccccc1CNc1nc2nc(C)c(C)c(=O)n2[nH]1	101	79*	99	-0.97
Cn1nc(-c2ccc(C(=O)Nc3cccc(Cl)c3)cc2)c2ccccc2c1=O	97	-8	95	-1*
Cc1ccccc1C(=O)NC(C(=O)Nc1nc2c(s1)CCCC2)C(C)C (centres undefined)	82	22	84	/
C=CCSc1nnc(-c2cc3c(C(F)(F)F)nn(C)c3s2)n1C	106	6	103	-8.8*
CCOc1ccc(C(=O)NCc2ccco2)cc1	107	-10	104	0.78
Cc1ccc(-c2csc(NC(=O)CSc3nc(C)cc(=O)[nH]3)n2)cc1	98	33	133	2.3*
SMILES	bCat KO growth	WT yeast gro inh	PTEN del growth	DAT uptake mod
OC(COc1ccc2ccccc2c1Br)Cn1cnc(-c2ccccc2)c1 (centres undefined)	90	88*	97	1.6
N#Cc1sc2nc(C3CC3)cc(-c3ccc(Cl)cc3)c2c1N	85	72*	73	/
CCOc1ccc(OCC)c(S(=O)(=O)NCCOC23CC4CC(CC(C4)C2)C3)c1	26	74*	32	/
CCOC(=O)c1sc(NC(=O)Cn2nnc3sc4c(c3c2=O)CCC(C(C)(C)C)C4)nc1C (centres undefined)	81	4	86	/
CCCCCN=C(N)N/N=C/c1c[nH]c2ccc(OC)cc12	/	/	/	3.7*
COc1ccc(NC(=O)CC2SC(=N)N(c3ccccc3)C2=O)c(OC)c1 (centres undefined)	/	-9	/	/
C=CCn1c(SCC(=O)c2c(N)n(CCC)c(=O)n(C)c2=O)nnc1-c1ccncc1	/	-8	/	/
O=C(Nc1ccc(S(=O)(=O)N2CCN(Cc3ccccc3)CC2)cc1)c1cnccn1	20	60*	41	-0.67
Cc1ccc(C(=O)N2CCN(c3ccccc3Cl)CC2)cc1[N+](=O)[O-]	/	76*	/	/
COCCn1c(C)cc(C(=O)CSc2cc(C)c3ccc(OC)cc3n2)c1C	79	-19	76	/

Compound activity as filed in PubChem.
